Assay results: PubChem BioAssay AID2417 (National Center for Advancing Translational Sciences (NCATS), 2010)
Among all 140,000 compounds or so, about 4,300 (3.1%) were called active. About 21% were inconclusive and are not listed.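 The calls were made as follows: active = readout at or below -70, meaning at least 70% loss of cells showing the perinucleolar compartment, a nuclear body marking cancer cells; inconclusive = readout between -30 and a set limit; inactive = the rest.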 Many of the other results were omitted from the sample, so actives are more common in it than they were.

Assay: High Content Assay for Compounds that inhibit the Assembly of the Perinucleolar Compartment;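 also: plate controls were DMSO wells for no effect and camptothecin positive control wells for full effect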
Details: PC3M PTB-GFP, PNC prevalence imaging, 16 h; at 10 µM; hits give low values
Method in brief: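 Read-out is percentage of cells bearing a perinucleolar compartment, from automated 20x imaging of fixed, Hoechst-stained PC3M PTB-GFP cells. Cells were seeded 4 h, then exposed 16 h to compound (23 nl of library stock) in duplicate plates.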

Activity change (PNC), negative = inhibition, active:
O=C(COC(=O)/C=C/c1nc2ccccc2s1)Nc1ccccc1Oc1ccccc1 -108%
Nc1cccc(-c2cc(-c3ccccc3)nc(-c3cccc(N)c3)n2)c1 -112%
FC(F)(F)c1cccc(-c2cc3ccccc3nc2N2CCCC2)c1 -94.9%
CCn1c(=N)n(CC(=O)c2cccc(OC)c2)c2ccccc21 -117%
NC(=O)c1sc2nc3c(c(-c4ccccc4)c2c1N)CCC3 -100%
COc1ccc(C(=O)COC(=O)COc2ccc(C)c(C)c2)cc1 -83.5%

Activity change (PNC), negative = inhibition, inactive:
Cc1ccc(CNC(=O)C2CC(c3ccccc3[N+](=O)[O-])=NO2)o1 (stereo unspecified) -9.83%
CCCCOC(=O)Nc1nccs1 243%
O=C(NCc1cccs1)C(=O)NCC1OCCCN1S(=O)(=O)c1ccc(F)cc1 (stereo unspecified) 17.8%
Nc1nc(NCCCN2CCOCC2)nc(Nc2ccccc2)c1[N+](=O)[O-] -16.9%
COc1ccc(COC(=O)N/N=C(\C)CC(=O)Nc2ccc(Cl)cc2)cc1 20.7%
COc1ccc(S(=O)(=O)NC(C)C(=O)Nc2cccc([N+](=O)[O-])c2)cc1 (stereo unspecified) -19.9%
CCOc1ccccc1Nc1nnc(SCC(=O)Nc2cc(C)on2)s1 1.96%
Cn1c(=O)cc(OCCCC(=O)N2CCN(Cc3ccc4c(c3)OCO4)CC2)c2ccccc21 19.5%
CC1CCc2sc(C(=O)N/N=C/C3CCCCC3)cc2C1 (stereo unspecified) -24%
CCOC(=O)C(C)Sc1nnc(CSc2nc3nc(C)cc(C)n3n2)o1 (stereo unspecified) -12%
Cc1noc(COc2ccccc2OCC(O)CNC(C)(C)C)n1 (stereo unspecified) -3.16%
CC(=O)NCCC(=O)Nc1nc(C)c(Cc2ccc3c(c2)OCO3)s1 32.2%
O=C(Cc1ccccc1)NNC1CC(=O)N(c2ccc(Br)cc2)C1=O (stereo unspecified) 6.12%
O=C(NC1CC1)c1ccc2c(c1)NC(=O)c1ccccc1S2 14.7%
Cc1cc(C)cc(NC(=O)N2CCC(NC(=O)c3ccc(F)cc3)CC2)c1 -20.1%
O=C(CSc1nnc(Nc2ccccc2)s1)Nc1cccnc1Cl -10.3%
O=C(CN1CCN(CC(=O)Nc2ccc3c(c2)OCO3)CC1)Nc1ccc(F)cc1 -20.9%
COc1ccccc1N(C(=O)Cn1nnc2ccccc21)C(C(=O)NCc1ccco1)c1ccc(C)o1 (stereo unspecified) 20.9%
COc1cc2c(cc1/C=C1/NC(=O)N(c3ccccc3)C1=O)OCO2 -20.8%
C=CCn1c(SCc2c(C)noc2C)nc2sc3c(c2c1=O)CCC(C)C3 (stereo unspecified) -26.1%
COc1ccc(S(=O)(=O)N2CCC(C(=O)N3CCOCC3)CC2)cc1OC -7.88%
Nc1nc(SCC(=O)NNc2c(Cl)cc(Cl)cc2Cl)n[nH]1 21.1%
O=C(CN1C(=O)c2cccc3cccc(c23)C1=O)N1CCCCC1 -26%
COc1ccc(C2CC(c3cccs3)=NN2C(=O)COC(=O)c2cc3ccccc3cc2O)cc1OC (stereo unspecified) -16.9%
c1ccc(-c2nnc(SCc3nc4ccccc4[nH]3)o2)cc1 25.5%
